Screening data: PubChem, National Center for Advancing Translational Sciences (NCATS)
Rows were chosen to be rich in hits. Some 21% of all compounds tested hit in one or more screens of this group.
RORgamma inh: blocks mouse ROR gamma transcriptional activity | 310,000 compounds, 5.4% hits | Drosophila S2 Gal4-RORgamma UAS-luciferase reporter, 20 h | Potency, µM (titrated, usually from 53.6 µM), usual class: inhibitors | P51450; note: nearly all actives have a fitted effect of over 60% in size
Target sequence (P51450 whole entry, looked up, the tested form may be a part): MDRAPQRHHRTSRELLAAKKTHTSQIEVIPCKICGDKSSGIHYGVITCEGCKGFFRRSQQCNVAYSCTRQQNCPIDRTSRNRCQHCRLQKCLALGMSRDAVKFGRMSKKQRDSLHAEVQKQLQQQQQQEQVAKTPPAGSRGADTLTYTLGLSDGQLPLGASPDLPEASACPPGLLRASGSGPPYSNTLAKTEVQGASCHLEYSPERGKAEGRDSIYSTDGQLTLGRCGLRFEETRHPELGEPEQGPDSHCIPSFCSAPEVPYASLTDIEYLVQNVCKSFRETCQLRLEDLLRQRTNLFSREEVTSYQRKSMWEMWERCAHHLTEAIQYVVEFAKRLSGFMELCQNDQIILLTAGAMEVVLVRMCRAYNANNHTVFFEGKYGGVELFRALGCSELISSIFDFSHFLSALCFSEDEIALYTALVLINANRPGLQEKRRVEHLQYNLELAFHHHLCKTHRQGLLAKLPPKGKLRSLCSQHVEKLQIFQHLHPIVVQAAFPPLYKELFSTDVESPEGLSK
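Stably transfected Drosophila Schneider cells are the test system, with ROR gamma fused to Gal4 and luciferase under UAS control; luminescence is read after 20 hr of 700 uM copper sulfate induction at ambient temperature.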
ELG1 repair inh: ELG1-dependent DNA repair inhibition; HEK293T ELG1-luciferase reporter, luminescence, 16 h; DNA damage induced by 5-fluorouridine; Potency, µM (highest dose often 46.1 µM), hits mostly inhibitors; 330,000 compounds, 2.3% hits; note: nearly all actives have a fitted effect of over 55% in size
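Step one: seed 2,000 cells per well. Step two: pin-transfer compound or DMSO alongside 5-fluorouridine. Step three: incubate 16 hr, 37 °C, 5% CO2. Step four: add ONE-Glo, wait 30 min, read luminescence.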
TDP1 cell CPT: growth inhibition of DT40 Tdp1-/-;hTDP1 cells with camptothecin (screen for TDP1 inhibitors) | chicken DT40 Tdp1-/-;hTDP1 cells + 20 nM CPT, ATP luminescence, 48 h | Potency, µM (series often up to 46.2 µM), most hits filed as inhibitors | 420,000 compounds, 12% hits | AID 686979; note: nearly all actives have a fitted effect of over 55% in size
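Chicken DT40 Tdp1-/- cells stably complemented with human TDP1 were seeded at 400 cells/well in medium containing 20 nM camptothecin, exposed to pin-transferred compounds, and grown at 37 °C for at least 48 hr. Viability was read as ATP luminescence.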
DT40 TDP1 no CPT: qHTS for Inhibitors of human tyrosyl-DNA phosphodiesterase 1 (TDP1): qHTS in cells in absence of CPT; DT40 Tdp1-/- hTDP1 cells, no CPT, ATP luminescence, 48 h; Potency, µM (doses to about 46.2 µM), hits mostly inhibitors; 420,000 compounds, 15% hits; AID 686978, 2013; note: nearly all actives have a fitted effect of over 55% in size
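No-CPT arm: Tdp1-/-;hTDP1 DT40 cells (400/well) plus compounds, incubated ≥48 hr at 37 °C. Readout CellTiter-Glo luminescence.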
Gal4-VP16 FLuc: inhibits Gal4-VP16 luciferase reporter, ROR gamma counter-screen | Drosophila S2 Gal4-VP16 UAS-luciferase, luminescence, 20 h | 310,000 compounds, 3.5% hits | AID 2546 | Potency, µM (highest dose often 53.6 µM), hits mostly inhibitors;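 note: Gal4-VP16 expression switched on by copper sulfate through the metallothionein promoter; nearly all actives have a fitted effect of over 50% in size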
IL-1B inflam inh: inflammasome signaling inhibition, IL-1 beta readout. activity change, % at 57.5 µM. AID 743279. THP-1 LPS/ATP IL-1B secretion, AlphaLISA, 16 h; hits give low values. 360,000 compounds, 4.7% hits; in the data active = activity change below about -50%; inconclusive = mostly about -30% to -49%
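Secreted IL-1B measured by AlphaLISA bead assay after 16 h compound exposure of THP-1 cells; compounds (final up to 57.5 uM) added 1 h before LPS (250 ng/mL) and ATP (1.25 mM) stimulation; lower signal means less secretion.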
Of the large screens only hits and unclear results are named; the others gave an inactive call; ! = not confirmed by another sample. Unless noted, calls come from the whole dose curve; as a rule, active = well fitted curve in the direction sought with a large enough effect; inconclusive = small, poorly fitted or top-dose-only effect, or another doubt; inactive = no such curve, though single readings can be large; an effect the other way counts as inactive or inconclusive.

O=C(CNC(=S)NC(=O)c1ccccc1)c1ccccc1	RORgamma inh 11µM, ELG1 repair inh inconclusive, Gal4-VP16 FLuc inconclusive
COc1cccc(C2CC(c3ccccc3Cl)n3ncnc3N2)c1 (configuration not stated)	DT40 TDP1 no CPT inconclusive
N#CC1CC(c2ccccc2)Nc2cc(Cl)ccc2N1 (configuration not stated)	RORgamma inh inconclusive, ELG1 repair inh inconclusive, TDP1 cell CPT 16µM, DT40 TDP1 no CPT 10µM
Cc1csc2nc(COC(=O)CNC(=O)c3ccc(F)cc3)cc(=O)n12	none (no result: RORgamma inh, ELG1 repair inh, Gal4-VP16 FLuc, IL-1B inflam inh)
Cc1cccc(C)c1NC(=O)CSc1nnc(-c2ccncc2)n1Cc1ccco1	none
O=C(CN(C1CC1)S(=O)(=O)c1ccc(S(=O)(=O)N2CCCCCC2)cc1)Nc1ccccc1	ELG1 repair inh inconclusive
COc1ccc(N2c3ccccc3CN(Cc3ccccc3)[C@@H](C)[C@H]2Cc2cccnc2)cc1	TDP1 cell CPT inconclusive, DT40 TDP1 no CPT 20.6µM (no result: RORgamma inh, ELG1 repair inh, Gal4-VP16 FLuc)
COc1ccccc1NC(c1cccnc1)c1ccc2cccnc2c1O (configuration not stated)	RORgamma inh 11.2µM, ELG1 repair inh inconclusive, TDP1 cell CPT inconclusive, DT40 TDP1 no CPT inconclusive, Gal4-VP16 FLuc inconclusive
O=S1(=O)CCOC[C@H](CC2CCCCC2)N1Cc1cccc(C(F)(F)F)c1	TDP1 cell CPT inconclusive, DT40 TDP1 no CPT 18µM
C=CCC1CCCC(=O)N2CCCC12 (configuration not stated)	none
COc1ccc(C(=O)N/N=C/c2ccc(N(C)c3ccccc3)cc2)cc1	TDP1 cell CPT inconclusive, DT40 TDP1 no CPT 23µM, IL-1B inflam inh inconclusive (no result: RORgamma inh, ELG1 repair inh, Gal4-VP16 FLuc)
Fc1ccc(Nc2nc(-c3cccnc3)nc3ccccc23)cc1	TDP1 cell CPT inconclusive, DT40 TDP1 no CPT inconclusive (no result: ELG1 repair inh, IL-1B inflam inh)
COc1ccccc1C/C(N)=N/OC(=O)COc1ccc(C)cc1	ELG1 repair inh inconclusive, DT40 TDP1 no CPT inconclusive
COc1ccc(NC(=O)C(Cc2ccccc2)n2cccc2)c(OC)c1 (configuration not stated)	RORgamma inh inconclusive, ELG1 repair inh inconclusive, TDP1 cell CPT 23µM!, DT40 TDP1 no CPT 18µM!
Cc1c(C(=O)NCC2COc3ccccc3O2)oc2ccc(S(=O)(=O)N3CC(C)CC(C)C3)cc12 (configuration not stated)	ELG1 repair inh inconclusive, TDP1 cell CPT 18µM, DT40 TDP1 no CPT 13µM
COc1cccc(C(=O)NC2CC(C)(C)Cc3c2cnn3-c2cccc(F)c2)c1OC (configuration not stated)	ELG1 repair inh inconclusive, TDP1 cell CPT 23µM, DT40 TDP1 no CPT 18µM
CC(C)(C)C(=O)CSc1nc2ccsc2c(=O)n1Cc1ccccc1Cl	TDP1 cell CPT 21µM, DT40 TDP1 no CPT 15µM (no result: RORgamma inh, ELG1 repair inh, Gal4-VP16 FLuc, IL-1B inflam inh)
Cc1ccc(Sc2ccc(CN3CCCC3)cc2[N+](=O)[O-])cc1	TDP1 cell CPT 6.5µM, DT40 TDP1 no CPT 5.8µM
O=C(CCCSc1nc2ccccc2[nH]1)NCc1ccccc1F	TDP1 cell CPT inconclusive, DT40 TDP1 no CPT 21µM
COc1ccccc1NC(=O)N(Cc1ccco1)Cc1cc2cc(C)cc(C)c2[nH]c1=O	RORgamma inh inconclusive, ELG1 repair inh 18µM, TDP1 cell CPT 21µM, DT40 TDP1 no CPT 15µM, IL-1B inflam inh inconclusive
COc1ccc(C(c2c(NC(=O)c3ccco3)sc(C)c2C)N2CCOCC2)cc1 (configuration not stated)	TDP1 cell CPT inconclusive, DT40 TDP1 no CPT inconclusive, IL-1B inflam inh inconclusive (no result: RORgamma inh, Gal4-VP16 FLuc)
COc1ccc(-c2n[nH]c(=S)n2CC(C)C)cc1	RORgamma inh 10µM, Gal4-VP16 FLuc inconclusive
CCCC(=O)Nc1ccc2c(c1)nc(CN1CCN(C(=O)OCC)CC1)n2CC	ELG1 repair inh inconclusive, TDP1 cell CPT 3.66µM, DT40 TDP1 no CPT 2.31µM
CN(C)c1ccc(/C=N/NC(=O)c2ccc(Cl)cc2)cc1	RORgamma inh 8.9µM
COc1ccccc1NC(=S)NC1CCCCC1	RORgamma inh 4.47µM, Gal4-VP16 FLuc 20µM
COC(=O)CSc1nnc(CCc2ccccc2)n1C	none
CCCn1c(=N)n(CC(=O)O)c2ccccc21	none (no result: RORgamma inh, ELG1 repair inh, Gal4-VP16 FLuc)
COc1cc(/C=N/NS(=O)(=O)c2ccccc2)ccc1OS(=O)(=O)c1ccc(C)cc1	none
